697 NFkB inh = lowers PMA/ionomycin-induced NF-kB signal in 697 B cells; 697 B-cell NF-kB luciferase reporter, 16 h; inhibition, % at 4 µM; 330,000 tested, 0.33% active; in the data active = inhibition above about 35%
Gli-Sufu antag = antagonists of Gli-Sufu signaling. Sufu-KO-LIGHT fibroblasts, Gli luciferase reporter luminescence. inhibition, % at 5 µM. 340,000 tested, 0.74% active. AID 588413;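 active = inhibition above about 55%, limit read from the data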;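 note: 0% = DMSO-treated cells and 100% = wells with medium but no cells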
Jurkat NFkB inh = inhibitors of the PMA/ionomycin-induced NF-kB reporter in Jurkat cells. inhibition, % at 4 µM. PMA/ionomycin-induced NF-kB luciferase reporter, luminescence. 330,000 tested, 0.53% active. AID 435003; in the data active = inhibition above about 50%
Mdm2 MdmX PPI = human Mdm2/MdmX binding inhibition | O15151+Q00987 | SaOS-2 split-luciferase Mdm2/MdmX complementation, luminescence | inhibition, % at 8 µM | 330,000 tested, 3% active | AID 485346;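 active = inhibition of at least 50% at 8 µM in the primary screen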
Target sequence (O15151 whole entry, looked up): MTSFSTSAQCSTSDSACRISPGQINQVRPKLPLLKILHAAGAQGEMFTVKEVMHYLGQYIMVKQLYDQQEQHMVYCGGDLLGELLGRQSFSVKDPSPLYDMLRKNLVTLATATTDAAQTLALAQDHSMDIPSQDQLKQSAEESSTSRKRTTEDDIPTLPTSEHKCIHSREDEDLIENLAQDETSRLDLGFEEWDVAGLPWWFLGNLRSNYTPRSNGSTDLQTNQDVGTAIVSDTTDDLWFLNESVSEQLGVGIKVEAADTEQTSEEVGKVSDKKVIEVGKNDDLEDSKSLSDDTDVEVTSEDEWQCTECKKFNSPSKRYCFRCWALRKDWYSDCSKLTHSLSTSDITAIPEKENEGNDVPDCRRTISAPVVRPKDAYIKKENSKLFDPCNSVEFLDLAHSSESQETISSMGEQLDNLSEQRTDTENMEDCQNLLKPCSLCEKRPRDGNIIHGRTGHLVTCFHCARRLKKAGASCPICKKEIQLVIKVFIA
Target sequence (Q00987 whole entry, looked up): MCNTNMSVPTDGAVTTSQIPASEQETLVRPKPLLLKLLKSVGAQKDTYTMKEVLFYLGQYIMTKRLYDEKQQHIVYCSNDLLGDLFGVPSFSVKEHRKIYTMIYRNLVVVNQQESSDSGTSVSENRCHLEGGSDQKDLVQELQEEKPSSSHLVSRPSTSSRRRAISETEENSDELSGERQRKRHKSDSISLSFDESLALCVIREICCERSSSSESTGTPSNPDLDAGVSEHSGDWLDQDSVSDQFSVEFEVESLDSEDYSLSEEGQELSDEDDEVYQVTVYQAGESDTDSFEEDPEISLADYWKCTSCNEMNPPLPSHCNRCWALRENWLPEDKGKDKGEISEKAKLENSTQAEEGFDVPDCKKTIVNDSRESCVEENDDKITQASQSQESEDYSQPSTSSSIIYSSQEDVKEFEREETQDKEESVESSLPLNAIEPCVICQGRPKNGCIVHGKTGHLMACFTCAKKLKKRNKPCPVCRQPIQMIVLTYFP
Shn3 inh set2 = Schnurri-3 reporter inhibition in Clone20 osteoblasts. 360,000 tested, 0.52% active. inhibition, % at 12.5 µM. Clone20 osteoblast Shn3 3'UTR firefly luciferase, 24 h. AID 588674;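 active = mean inhibition of at least 75% with every replicate also reaching 75%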;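 note: 0% = median of neutral control wells and 100% = pilot-screen positive control compound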
697 NFkB conf = lowers PMA/ionomycin-induced NF-kB signal in 697 B cells | shares compounds with 697 NFkB inh | 697 B-cell NF-kB luciferase, 16 h | inhibition, % at 4 µM | 2,000 tested, 35% active | AID 449746; in the data active = inhibition mostly above about 28%, no sharp cut-off; inactive = mostly below about 22%
* hit, by the source's call; i = inactive; . = not tested or not shown. Only some compounds are listed: those with a hit (about 3.8% of all), similar ones and a draw of the others.

SMILES | 697 NFkB inh | Gli-Sufu antag | Jurkat NFkB inh | Mdm2 MdmX PPI | Shn3 inh set2 | 697 NFkB conf
COC(=O)c1ccc(-c2nc3cc(N)ccc3o2)cc1 | 29.2 | 3.8 | -78.9 | -96.4 | 35.5 | .
Cc1ccccc1CN(C)CCS(=O)(=O)c1cc(Cl)ccc1Cl | 35.9* | -1.2 | -9.1 | 44.4 | -2.5 | 2.7
Cc1ccc(-c2nc(N)n(C(=O)c3ccco3)n2)cc1 | 36.4* | 3.6 | -19.7 | 28.6 | -3.3 | -11.8
COc1ccc(-c2nsc(SCC(=O)Nc3cc(C)on3)n2)cc1 | 43.1* | 7.3 | -34.5 | 29.4 | 4.2 | 29.6*
Cc1ccc(C(=O)NNC(=O)CCCN2C(=O)/C(=C/c3ccccc3Cl)SC2=S)cc1 | 44.1* | 5.0 | 18.7 | 40.4 | -4.1 | 40.8*
O=C(c1cc(-c2ccccc2)nc2ccccc12)N1CCN(c2ccccn2)CC1 | -41.6 | -0.4 | -4.2 | -10.7 | -16.4 | .
COc1ccccc1-c1c(C(F)(F)F)oc2cc(OC(=O)c3ccc([N+](=O)[O-])cc3)ccc2c1=O | 9.0 | -0.1 | 4.1 | 10.2 | 4.1 | .
COc1ccc(NC(=O)c2cc(-c3ccccc3Cl)no2)cc1 | 4.9 | 24.5 | -21.0 | -1.4 | -40.0 | .
Cc1ccc(NC(=S)Nc2ccc(S(=O)(=O)Nc3ncccn3)cc2)c(C)c1 | 49.9* | 3.6 | -1.4 | -18.8 | -0.7 | 14.3
NNC(=O)c1csc(COc2cc(Cl)cc(Cl)c2)n1 | -5.0 | -1.0 | 11.9 | 28.4 | 4.4 | .
CCc1[nH]nc2c1C(c1ccc(Br)s1)C(C#N)=C(N)O2 (centres undefined) | 43.1* | 19.4 | 8.6 | 40.2 | -18.5 | 22.6
COc1ccc(NC(=O)CN(C)C(=O)C2(c3ccccc3)CCCC2)cc1 | 71.0* | 31.5 | 12.4 | 15.8 | 36.8 | 72.1*
Cc1ccc(C)c(S(=O)(=O)N2CCN(C(=O)Cn3c(C(F)(F)F)nc4ccccc43)CC2)c1 | 37.0* | -21.1 | 9.5 | 23.2 | 5.5 | 6.9
COc1ccc(C(=O)N/N=C/c2cc3ccccc3[nH]c2=S)cc1 | 36.2* | 4.7 | 16.0 | 2.1 | -12.7 | 1.5
O=C(O)CCCCCn1c(SCc2cc(=O)n3ccccc3n2)nc2ccsc2c1=O | 35.6* | -6.0 | 7.2 | 12.2 | -7.6 | 23.2
O=C1NN(c2ccccc2)C(=O)C1=Cc1ccccc1O | . | . | . | . | 0.1 | .
O=C(NCc1cccnc1)/C(=C/c1ccc(-c2cccc(C(F)(F)F)c2)o1)NC(=O)c1ccccc1 | -13.7 | -6.4 | -5.5 | 21.1 | 10.5 | .
COc1ccc(-c2cc(CCCC(=O)NCCc3ccc(OC)cc3OC)no2)cc1 | 16.2 | -4.3 | 4.8 | 5.0 | 40.8 | .
CCc1ccc(/C=C2\SC(=S)N(CCC(=O)Nc3cc(C)on3)C2=O)cc1 | 59.3* | -13.1 | -2.8 | 25.8 | 0.0 | 43.8*
CN(CC(=O)Nc1ccc(Cl)c(C(F)(F)F)c1)C(=O)C1CC(=O)N(C2CCCC2)C1 (centres undefined) | 7.1 | 8.6 | 15.4 | 5.7 | 5.1 | .
COc1cccc(OC)c1C(=O)NC(=S)N1CCCCC1c1cccnc1 (centres undefined) | 11.3 | 5.4 | -1.7 | 16.2 | 1.8 | .
Cc1ccc(-c2cc(N)n[nH]2)cc1 | 0.9 | -24.9 | -11.9 | 15.9 | 0.3 | .
Cc1ccccc1Nc1nc(Cl)c(C=O)s1 | 35.1* | -5.0 | -6.7 | -9.3 | -25.8 | 39.5*
COc1ccc(C2=NOC(C(=O)NCc3cccs3)C2)cc1 (centres undefined) | -37.8 | -27.3 | 44.1 | 37.5 | -20.2 | .
COCc1ccc(C(=O)N2CCC(CCC(=O)Nc3cccc(C)c3)CC2)s1 | 39.1* | 9.2 | 18.7 | -4.6 | -1.6 | 16.7
SMILES | 697 NFkB inh | Gli-Sufu antag | Jurkat NFkB inh | Mdm2 MdmX PPI | Shn3 inh set2 | 697 NFkB conf
CNC(=S)N/N=C/c1cn(CCOc2ccccc2OC)c2ccccc12 | 35.3* | 21.3 | -13.4 | 40.1 | 18.2 | 14.9
Cc1ccn2c(C(=O)c3ccc(Cl)cc3)cnc2c1 | -259.4 | -85.5 | -147.2 | 3.0 | -3.7 | -145.4
CC(=O)Nc1ccc(S(=O)(=O)NNC(=S)NCc2ccco2)cc1 | 3.7 | -3.0 | -5.1 | 29.7 | 6.0 | .
COC(=O)c1ccc(NC(=O)CSc2nc3ccccc3c(=O)[nH]2)cc1 | 15.9 | 3.9 | -4.6 | 7.4 | 6.7 | .
O=C(Nc1nc2ccccc2[nH]1)c1ccc(Cl)cc1 | -319.6 | -72.6 | -139.7 | -7.5 | 3.3 | -341.6
COc1nc(NCCc2ccc(OC)c(OC)c2)nc(OC)n1 | 10.3 | 0.5 | 0.3 | -4.5 | -8.8 | .
CCN1C(=O)c2cccc3c(NC(=O)c4cccc(N5C(=O)CCC5=O)c4)ccc1c23 | 35.9* | 15.3 | 3.4 | -1.6 | -5.3 | 40.2*
CCCCCOc1ccc(NC(=O)C(=O)NCCCn2ccnc2)cc1 | 48.3* | 27.4 | 11.4 | -0.3 | 58.5 | 52.9*
COCc1cc(=O)[nH]c(Nc2nc3ccccc3o2)n1 | -44.1 | 19.9 | -31.4 | 19.7 | 32.8 | .
Cc1ccn2c(c1)nc(=S)n2C(=O)c1ccccc1 | i | -48.4 | -119.3 | 44.0 | 16.3 | -405.2
CCN(C[C@H]1N[C@@](C)(C(=O)OC)[C@H]2C(=O)N(Cc3ccccc3)C(=O)[C@@H]12)S(=O)(=O)c1ccc(C(C)(C)C)cc1 | 2.4 | -3.2 | 10.5 | 37.0 | 12.5 | .
CC(C)(C)c1ccc(-n2nc(C(N)=O)c(O)cc2=O)cc1 | -13.0 | 47.7 | -37.5 | -17.0 | 0.3 | .
NNC(=O)c1cccc(COc2ccc3c(c2)CCC3)c1 | 56.2* | -109.0 | 9.4 | 10.2 | 20.9 | -30.0
CCc1ccc(N/C(N)=N/c2nc(CSc3ccccn3)cc(=O)[nH]2)cc1 | -50.4 | 47.5 | 16.0 | 5.8 | 80.4 | .
Cc1cc(NC(=O)NC(=O)c2ccccc2)no1 | -50.7 | -19.0 | -34.7 | 0.9 | -70.1 | .
O=C(O)Cc1ccc2sc(-c3ccccc3)nc2c1 | -16.3 | 0.8 | -13.2 | -8.7 | -21.5 | .
Cc1ccc(C(=O)C2CC2)cc1C | . | -4.1 | . | . | 8.5 | .
CCCn1c2c(c(=N)c3c1CCC3)CCC2 | 3.3 | 20.6 | 36.3 | 1.2 | 10.0 | .
COc1ccc(NC(=O)CN(C)C(=O)CCc2ccccc2)cc1 | 8.6 | -0.2 | 6.5 | 8.8 | -6.4 | .
CC/C(=N/Nc1ccc(Cl)cc1)c1cnnc(SC)n1 | 35.5* | 7.9 | -4.1 | -16.3 | 3.5 | 17.0
Cc1cc(=O)c(C(=O)O)c(C)n1-c1ccccc1 | . | 5.2 | . | . | 4.8 | .
COc1ccc(-c2nsc3c(N4CCN(S(=O)(=O)c5ccccc5F)CC4)ncnc23)cc1 | 3.0 | -5.5 | -7.4 | 43.3 | 0.1 | .
COc1ccccc1/C=C1\SC(=S)N(CCC(=O)Nc2cc(C)on2)C1=O | 50.6* | 14.1 | 0.7 | -9.1 | 15.5 | 37.5*
CN(Cc1ccccc1)C(=O)CCn1c(=O)c2cccn2c2cccnc21 | -26.6 | -16.5 | 10.9 | -2.6 | -7.0 | .
COc1ccc(CNC(=O)Cc2nn(C)c(=O)c3ccccc23)cc1 | -18.9 | 50.0 | 19.9 | 25.4 | 78.6 | .
